PAFAH2 inh: PAFAH2 (human) inhibition; Q99487; recombinant PAFAH2, FP-rhodamine activity probe, fluorescence polarization; inhibition, % at 3.39 µM; 340,000 compounds, 0.99% hits;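 active = inhibition above the mean over all tested compounds plus 3 SD, cut at about 30% in these data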;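 note: inhibitors block probe labeling of enzyme so polarization drops; 0% = enzyme with DMSO and 100% = wells lacking PAFAH2 protein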
pPAFAH FP inh: inhibitors of human plasma PAF acetylhydrolase (pPAFAH). Q13093. AID 463082. inhibition, % at 3.39 µM. 330,000 compounds, 1.5% hits. recombinant pPAFAH, FP-rhodamine probe fluorescence polarization;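 active = inhibition above the mean inhibition across the screen plus 3 SD, cut at about 25% in these data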;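 note: inhibitors block binding of the rhodamine activity-based probe so polarization drops; 0% = enzyme with DMSO and 100% = wells lacking pPAFAH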
PAFAH1B3 inh: PAFAH1B3 (human) inhibition; Q15102; recombinant PAFAH1B3, FP-rhodamine probe, fluorescence polarization; inhibition, % at 3.39 µM; 340,000 compounds, 0.28% hits;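 active = inhibition above the screen-wide average of all tested compounds plus 3 SD, cut at about 25% in these data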;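 note: 0% = enzyme with DMSO only and 100% = wells lacking PAFAH1B3 protein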
Target sequence (Q15102 whole entry, looked up): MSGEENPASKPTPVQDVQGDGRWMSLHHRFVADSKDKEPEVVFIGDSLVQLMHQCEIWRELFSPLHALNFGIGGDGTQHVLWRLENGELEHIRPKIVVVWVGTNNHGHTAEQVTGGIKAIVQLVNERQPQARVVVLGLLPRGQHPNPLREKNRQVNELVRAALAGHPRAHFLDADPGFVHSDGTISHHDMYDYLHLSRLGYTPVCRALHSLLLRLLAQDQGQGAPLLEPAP
TCR CD3 inh: blocks the human TCR-CD3 interaction | AID 651800 | inhibition, % at 9.4 µM | 360,000 compounds, 0.37% hits | TAMRA-labeled TCR probe fluorescence, biochemical; in the data active = inhibition above about 19%;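 note: recombinant mutant TCR 2C K166C tagged with TAMRA read by polarization; 0% = receptor in buffer alone and 100% = receptor with positive control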
PAFAH1B2 inh: PAFAH1B2 (human) inhibition. P68402. inhibition, % at 3.39 µM. 340,000 compounds, 1.2% hits. recombinant PAFAH1B2, FP-rhodamine activity probe, fluorescence polarization;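 active = inhibition above the mean of all tested compounds plus 3 SD, cut at about 24% in these data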;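 note: 0% = enzyme with DMSO and 100% = wells lacking PAFAH1B2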
Target sequence (P68402 whole entry, looked up): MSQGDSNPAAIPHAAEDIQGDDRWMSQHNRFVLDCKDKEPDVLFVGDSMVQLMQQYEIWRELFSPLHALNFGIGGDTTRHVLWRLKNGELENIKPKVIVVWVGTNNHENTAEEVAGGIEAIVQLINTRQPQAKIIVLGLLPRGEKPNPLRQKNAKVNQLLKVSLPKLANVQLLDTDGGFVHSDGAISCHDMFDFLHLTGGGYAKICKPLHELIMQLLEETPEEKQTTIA
pPAFAH FP conf: pPAFAH (human) inhibition, confirmed. shares compounds with pPAFAH FP inh. recombinant pPAFAH, FP-Rh probe fluorescence polarization. inhibition, % at 3.39 µM. 2,300 compounds, 72% hits;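 active = mean inhibition of the triplicate above the hit cutoff set for the earlier primary screen, cut at about 25% in these data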;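 note: 0% = enzyme with DMSO and 100% = wells lacking pPAFAH enzyme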
Starred values were filed as active, the others as inactive; nt = no result given. This is a sample that favours compounds with a hit; in the whole collection about 2.7% have one here.

SMILES | PAFAH2 inh | pPAFAH FP inh | PAFAH1B3 inh | TCR CD3 inh | PAFAH1B2 inh | pPAFAH FP conf
O=C(COC(=O)c1ccc([N+](=O)[O-])o1)Nc1cccc(S(=O)(=O)N2CCCCC2)c1 | 11 | 2 | 2 | 5 | 1 | nt
Cc1ccc(CNC2=NCCCCC2)n1C | 4 | 53* | 4 | 0 | 1 | 3
CCN1C(=O)N/C(=C/c2ccc(C)o2)C1=O | 0 | 0 | 1 | 15 | 2 | nt
Cn1c(=O)c(=O)n(C)c2cc(S(=O)(=O)N3CCC(Cc4ccccc4)CC3)ccc21 | 2 | -7 | 5 | 2 | -1 | nt
O=C(O)c1ccc2c(c1)[C@@H]1C=CC[C@@H]1[C@H](c1ccccn1)N2 | 49* | 64* | 61* | 25* | 33* | 15
CC12CN(C(=O)c3cccc([N+](=O)[O-])c3)C3(C#N)CC1CCC23C (stereo not given) | -4 | nt | 8 | -8 | 19 | nt
N#Cc1cc2c(=O)n3ccccc3nc2n(Cc2ccco2)c1=NC(=O)c1ccco1 | -6 | 37* | 10 | 3 | 5 | 9
O=C(O)C1Nc2ccc(Br)cc2C2C=CCC12 (stereo not given) | 79* | 70* | 40* | nt | 47* | 61*
CCOc1ccc(C(=O)OCC(=O)NCCNC(=O)COC(=O)c2ccc(OCC)cc2)cc1 | -2 | 3 | 5 | -8 | -1 | nt
CCOc1ccc(NC(=O)CSc2nc3[nH]ncc3c(=O)n2-c2ccccc2OC)cc1 | -2 | 40* | 1 | -2 | -6 | 20
CC(C)C(C(=O)O)N1C(=O)/C(=C/C=C/c2ccco2)SC1=S (stereo not given) | 61* | 78* | 23 | nt | 17 | 54*
COc1ccccc1NC(=O)COC(=O)c1ccc([N+](=O)[O-])s1 | 38* | 37* | 26* | -3 | 12 | 6
Cc1cc(C(=O)Nc2ccc(CC(=O)O)cc2)c(C)o1 | 1 | -3 | -1 | 5 | 2 | nt
C=CCNC(=S)Nc1sc2c(c1C(N)=O)CCCC2 | nt | 3 | nt | -5 | nt | nt
O=[N+]([O-])c1ccc(N/N=C/c2cccc(O)c2O)c(S(=O)(=O)N2CCOCC2)c1 | -14 | 45* | 4 | -11 | -8 | 57*
COc1cc(N=Nc2cccc(S(N)(=O)=O)c2)c2ccccc2c1N | 20 | 50* | 18 | 1 | 12 | 32*
C(=Nc1cccc2c(N=Cc3ccco3)cccc12)c1ccco1 | 6 | 45* | 11 | nt | 7 | 3
Cc1ccccc1C(=O)OCC(=O)Nc1cccc(S(=O)(=O)NC2=NCCC2)c1 | 14 | -4 | 5 | 0 | 3 | nt
O=C(COC(=O)/C=C/c1cccc(F)c1)NC1CCCCC1 | nt | nt | nt | 2 | nt | nt
COCCN=C1Sc2nc3ccc(C)cc3cc2CN1Cc1ccco1 | 0 | 64* | -1 | 3 | 6 | 51*
Cc1c(C)c2ccc(O)c(CN3CCCC3)c2oc1=O | -1 | 1 | 1 | -12 | 2 | nt
Cc1cc(/C=C2\SC(=S)NC2=O)c(C)n1-c1ccc(O)cc1 | 21 | 35* | 12 | 4 | 12 | 45*
CCOc1ccc(OCc2ccc(C(=O)Nc3cccnc3)cc2)cc1 | -2 | -2 | -8 | -11 | 0 | nt
CC(C)(C(=O)c1cccnc1)c1cccnc1 | 1 | 0 | 4 | -3 | 5 | nt
CC(=NNC(=O)c1cccs1)c1ccc2c(c1)OCCO2 | 7 | 2 | 4 | 4 | 7 | nt
SMILES | PAFAH2 inh | pPAFAH FP inh | PAFAH1B3 inh | TCR CD3 inh | PAFAH1B2 inh | pPAFAH FP conf
CCCCCCCCCCCCCCCC[n+]1cccc2ccccc21 | -3 | 57* | -1 | 5 | -8 | 33*
O=C1c2nc3cc(-c4ccco4)[nH]n3c(=O)c2CN1Cc1ccccc1 | nt | 35* | nt | 1 | nt | 12
COc1ccc(S(=O)(=O)Nc2ccc3c(c2)C(=O)N([C@H](C)CO)C[C@H](C)[C@@H](CN(C)C(=O)Nc2c(C)noc2C)O3)cc1 | 0 | 8 | 0 | 3 | 11 | nt
COc1ccc(NS(=O)(=O)c2ccc(O)c(NC(=O)c3cc4c(C)nn(-c5ccc(F)cc5)c4s3)c2)cc1 | -18 | 36* | -37 | nt | -15 | 29*
COc1ccc(CNC(=O)CN2C(=O)NC3(CCCCCC3)C2=O)cc1 | 0 | 61* | 6 | 6 | 5 | 5
O=C(N/N=C/C1CC=CCC1)c1cc2ccccc2cc1O (stereo not given) | 9 | 44* | 15 | 1 | 0 | 17
O=c1cc(S(=O)(=O)Cc2ccccc2)[nH]c(=O)[nH]1 | 2 | nt | 6 | 2 | 6 | nt
CC(=O)c1ccc(NC(=O)COC(=O)c2ccccc2Sc2ccccc2C#N)cc1 | 8 | -1 | 8 | 4 | 0 | nt
O=[N+]([O-])c1cccc(NC(=S)Nc2nc(-c3ccccc3Cl)cs2)c1 | -37 | 39* | 8 | 2 | 8 | 23
O=C(N/N=C\c1c(O)ccc2ccccc12)c1cncc(Br)c1 | 3 | 41* | 20 | 1 | 7 | 58*

Bioassay records: PubChem, The Scripps Research Institute Molecular Screening Center
